An excerpt weighted towards active compounds, which were near 12% of everything screened.
AmpC inh no detg: AmpC beta-lactamase inhibition without detergent; AmpC nitrocefin hydrolysis, absorbance 480 nm, 0.0001% Triton; Potency, µM (titrated, usually from 57.1 µM), without a hit: at the top dose activity change, negative = inhibition, hits mostly inhibitors; 330,000 tested, 0.52% active; P00811;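 also: plate controls were no compound for no effect and no enzyme for full effect; nearly all actives have a fitted effect of over 20% in size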
Target sequence (P00811 whole entry, looked up): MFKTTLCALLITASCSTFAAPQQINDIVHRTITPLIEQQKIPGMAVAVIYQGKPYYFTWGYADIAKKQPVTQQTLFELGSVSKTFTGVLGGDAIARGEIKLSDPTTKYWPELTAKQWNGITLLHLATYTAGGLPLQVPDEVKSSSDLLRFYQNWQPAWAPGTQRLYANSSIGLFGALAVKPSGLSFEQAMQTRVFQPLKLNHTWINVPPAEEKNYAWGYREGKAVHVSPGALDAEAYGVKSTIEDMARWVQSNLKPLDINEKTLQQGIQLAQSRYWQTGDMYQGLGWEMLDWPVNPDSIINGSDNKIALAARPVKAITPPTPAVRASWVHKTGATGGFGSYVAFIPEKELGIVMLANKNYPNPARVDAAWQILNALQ
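AmpC (5.3 nM in the dispensed reagent) in 20 mM phosphate pH 7.0 with 0.01% (detergent screen) or 0.0001% Triton X-100 was preincubated with compounds for 15 min at room temperature. Nitrocefin was then added from an 800 uM solution, and hydrolysis was followed at 480 nm.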
AmpC detergent: inhibitors of E. coli AmpC beta-lactamase with detergent. AmpC hydrolysis of nitrocefin, absorbance 480 nm, 0.01% Triton. Potency, µM (top dose mostly 114 µM), for inactives: at the highest dose activity change, negative = inhibition, usual class: inhibitors. 370,000 tested, 0.041% active. AID 485294. P00811;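 also: 0% = no-compound wells and -100% = no-enzyme wells; nearly all actives have a fitted effect of over 25% in size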
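AmpC (5.3 nM in the dispensed reagent) in 20 mM phosphate pH 7.0 with 0.01% (detergent screen) or 0.0001% Triton X-100 was preincubated with compounds for 15 min at room temperature. Nitrocefin was then added from an 800 uM solution, and hydrolysis was followed at 480 nm.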
Pf growth 48h: P. falciparum growth inhibition at 48 hours (one generation); P. falciparum luciferase growth in erythrocytes, 48 h; Potency, µM (top dose mostly 28.7 µM), without a hit: at the top dose activity change, negative = inhibition, most hits filed as inhibitors; 310,000 tested, 5.9% active; also: % is scaled to controls: 0 for no effect and ±100 for the full control effect
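In quantitative HTS format, infected erythrocytes bearing luciferase-reporter parasites were treated for a single generation at 37 C. Luminescence after adding detection reagent served as the growth measure.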
SARS PLP yeast: blocks SARS-CoV papain-like protease in a yeast assay; 330,000 tested, 0.19% active; S. cerevisiae expressing SARS-CoV PLpro, growth rescue; Potency, µM (doses to about 32.9 µM), inactives show top-dose activity, positive = growth rescue, usual class: activators; calls by dose curve; also: 0% is about no effect; nearly all actives have a fitted effect of over 55% in size
Pf growth 96h: P. falciparum growth inhibition at 96 hours | Potency, µM (top dose mostly 28.7 µM), without a hit: at the top dose activity change, negative = inhibition, usual class: inhibitors | AID 504834 | 320,000 tested, 6.9% active | P. falciparum luciferase reporter growth, 96 h; also: % is scaled to controls: 0 for no effect and ±100 for the full control effect
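Cell-based qHTS: luciferase-tagged P. falciparum in erythrocytes (2% hematocrit, 0.05% parasitemia final) incubated with compounds for 96 hours, 37 C, 5% CO2; luciferase detection reagent then added and luminescence measured.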
Sm TGR block: inhibitors of Schistosoma mansoni thioredoxin glutathione reductase; 360,000 tested, 3% active; Q962Y6; AID 485364; purified TGR, DTNB reduction, TNB absorbance 405 nm; Potency, µM (series often up to 114 µM), inactives show at the highest dose activity change, negative = inhibition, hits mostly inhibitors; also: % is scaled to controls: 0 for no effect and ±100 for the full control effect; nearly all actives have a fitted effect of over 60% in size
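Kinetic colorimetric format: TGR-catalysed, NADPH-driven DTNB reduction monitored via TNB absorbance. Enzyme dispensed at 20 nM; compound exposure 15 min at room temperature before reaction start.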
Active calls of the source: *; ? = inconclusive; / = not tested or not shown; [ ] = another dose, or the depositor's remark. Unless noted, calls follow the shape of the dose curve; as a rule, active = well fitted curve in the direction sought with a large enough effect; inconclusive = small, poorly fitted or top-dose-only effect, or another doubt; inactive = no such curve, though single readings can be large; an effect the other way counts as inactive or inconclusive. Potency is read from the fitted curve at half-maximal effect.

SMILES	AmpC inh no detg	AmpC detergent	Pf growth 48h	SARS PLP yeast	Pf growth 96h	Sm TGR block
O=c1[nH]c(-c2ccncc2)nc2ccccc12	-14.1%	?	32.9%	-9.2%	7.38µM*	0.0%
CCN(CC(=O)Nc1c(F)cccc1F)C(=O)CC1CCCCC1	-19.2%	-7.0%	-25.2%	-3.5%	24.2%	-5.9%
Cc1onc(-c2c(F)cccc2Cl)c1C(=O)OCC(=O)c1c[nH]c2ccccc12	-36.2%	?	?	-3.1%	?	-10.4%
O=C(NC(=S)Nc1cccc2ncccc12)c1cccs1	-12.0%	-1.4%	59.4%	-0.7%	23.2%	3.98µM*
CC(Oc1ccc(F)cc1)C(=O)Nc1cc(S(=O)(=O)N2CCOCC2)ccc1N1CCCCC1 (stereo not drawn)	93.7%	-2.7%	4.65µM*	2.8%	3.29µM*	5.0%
Cc1cc(C)c(C#N)c(SCC(=O)c2ccccc2)n1	-22.5%	-5.4%	-10.7%	-0.4%	4.65µM*	0.0%
COc1ccc(N2CCN(CC(=O)c3c[nH]c4ccccc34)CC2)cc1	-4.4%	9.6%	-9.7%	0.8%	14.9%	-10.5%
CCN=C(N/N=C/c1ccc([N+](=O)[O-])cc1)SC	-26.2%	-13.0%	54.7%	-1.8%	198.4%	44.7µM*
COc1ccc(C(=O)NCC(c2ccc(N(C)C)cc2)N2CCc3ccccc32)cc1 (stereo not drawn)	/	14.5%	/	/	/	7.4%
Cc1ccccc1C(=O)NC1CCN(CC(=O)Nc2ccc(N(C)C)cc2)CC1	-0.6%	?	43.6%	5.7%	9.0%	39.8µM*
Cc1ccnc(NC(c2cccnc2)c2ccc3cccnc3c2O)c1 (stereo not drawn)	2.3%	0.7%	?	-2.6%	17.4%	/
c1ccc(C2Nc3cccc4cccc(c34)N2)cc1	-20.3%	1.7%	?	-0.6%	26.0%	8.91µM*
COc1ccc(S(=O)(=O)c2c(SC)nn(CC(=O)Nc3ccc(C)c(Cl)c3)c2N)cc1	/	7.4%	/	/	/	10.6%
COCCCn1c(CCC(=O)O)ccc1-c1cccs1	-7.6%	-7.1%	-25.3%	-0.7%	/	8.91µM*
Fc1ccc(NC(=S)NCc2ccccc2)cc1	-12.5%	-7.3%	13.5%	8.6%	14.7µM*	0.4%
COc1ccc(N(Cc2ccccc2)C(=O)c2nc(SC)ncc2Cl)cc1	/	18.4%	/	/	/	5.1%
Cc1ccccc1NC(=O)c1nn(C)c2c1CS(=O)(=O)c1ccccc1-2	-10.0%	1.7%	1.5%	-4.8%	13.1µM*	11.8%
COc1cc(Cl)c(C)cc1N1C(=O)CN(Cc2ccccc2)C1=S	-4.0%	-16.2%	?	-7.6%	24.5%	6.7%
COc1ccc(C2=NN(C(=O)CSc3nccn3C)C(c3ccco3)C2)cc1 (stereo not drawn)	5.4%	/	/	-2.2%	/	/
Nc1c(S(=O)(=O)c2cccs2)c2nc3ccccc3nc2n1CCc1ccccc1	-28.9%	0.0%	?	3.8%	3.29µM*	26.0%
COCCn1c(SCC(=O)Nc2cccc(OC)c2)nnc1-c1ccc(Cl)cc1	28.4%	-19.9%	-19.8%	5.2%	/	3.7%
N=C(N)SCc1ncccc1O	-8.0%	-3.2%	29.3%	0.6%	83.9%	11.2µM*
COc1ccc(S(=O)(=O)Nc2cc3[nH]c(=O)oc3cc2C)cc1	-20.1%	-11.4%	16.7%	0.1%	8.28µM*	-10.7%
Cc1oc(-c2ccccc2)nc1CN1C(=O)C(C)N=C(c2ccccc2F)c2cc(Cl)ccc21 (stereo not drawn)	11.4%	-8.0%	?	-1.3%	2.33µM*	-2.0%
N#CCCn1c(SCC(=O)NCc2ccco2)nc2ccccc21	-8.8%	-7.8%	/	12.7%[6.58 µM]	-0.9%	39.8µM*
SMILES	AmpC inh no detg	AmpC detergent	Pf growth 48h	SARS PLP yeast	Pf growth 96h	Sm TGR block
COc1ccc(OC)c(-c2nn(-c3ccccc3)cc2C(=O)NCC(c2ccco2)N2CCCC2)c1 (stereo not drawn)	102.6%	4.1%	9.28µM*	2.4%	?	-0.2%
NC(Cc1ccc(Oc2cc(I)c(O)c(I)c2)c(I)c1)C(=O)O (stereo not drawn)	/	/	2.7%	/	-20.9%	/
COC(=O)C1=C(C)N(CCc2cc(OC)c(OC)c(OC)c2)C(=O)N[C@H]1c1ccc(Br)cc1	34.9%	?	13.1µM*	7.6%	10.4µM*	-2.9%
COc1cccc(Cn2ncc3c4sc(B(O)O)cc4n(C)c3c2=O)c1	2.24µM*	1.12µM*	?	-6.5%	?	-1.8%
CC(=O)Nc1ccc(S(=O)(=O)NC2=C(N3CCN(c4ccc(F)cc4)CC3)C(=O)c3ccccc3C2=O)cc1	-15.0%	-6.2%	0.738µM*	2.6%	/	?
COc1ccc(C2C(C(=O)OC3CCCCC3)=C(C)Nc3nnnn32)c(OC)c1OC (stereo not drawn)	11.3%	-12.4%	9.28µM*	6.0%	5.3%	-4.8%
CCCn1c(N)c(C(=O)CSc2nnc(C3CC3)n2C2CC2)c(=O)[nH]c1=O	-24.9%	/	/	10.1%	/	/
COCC(=O)N1c2nc(C(C)C)nn2C2(CCCCC2)[C@@H]2CCCC[C@@H]21	/	9.3%	/	/	/	-0.4%
CC(=O)C1=NN(c2ccccc2)C(c2cccs2)N1c1ccc(N(C)C)cc1 (stereo not drawn)	-34.0%	?	/	-9.6%	2.08µM*	0.0%
c1cc(Nc2ncnc3sc4c(c23)CCC4)ccn1	-17.8%	0.8%	1.65µM*	-1.3%	13.5%	/
Cc1cccc(-n2cnc3c(sc4nc(N5CCOCC5)c5c(c43)CCCC5)c2=O)c1	9.3%	-0.9%	2.08µM*	0.5%	?	7.3%
O=P(Cc1cc(Br)cc(Br)c1OCCO)(c1ccccc1)c1ccccc1	16.1%	1.3%	-3.2%	1.1%	-15.7%	0.0%
CCN(c1ccc(OC)cc1)S(=O)(=O)c1cc(-c2cc(C)no2)ccc1OC	46.1%	2.8%	?	-4.1%	?	4.3%
Cc1ccc(-c2nc(S(=O)(=O)c3ccc(C)cc3)c(SCC(=O)Nc3ccc(F)cc3)o2)cc1	/	7.1%	/	/	/	0.2%
Cc1ccc(S(=O)(=O)N2CCCCC2)cc1C(=O)Nc1cccnc1	-16.0%	3.5%	11.5%	0.5%	9.6%	-5.1%
CCOc1cc(C(=O)Nc2cccc3cccnc23)cc(OCC)c1OCC	/	23.1%	/	/	/	14.3%
